Measurements as given in PubChem BioAssay AID1259421 (Broad Institute, 2018).
Where “and” joins values, the source holds several entries; their conditions need not be identical. Equal values may be shown once. Among all 6,400 compounds or so, about 610 (9.5%) were called active. No stated cut-off is given here; in the data, active means activity change below about -70%; inconclusive means no clear call, values can overlap the other calls; inactive means above that. The sample as a whole holds a higher share of actives than the screen did. More than one record can exist for a structure, and the calls need not agree.

Test: Toxoplasma gondii ME49Luc growth in HeLa cells, luciferase, no IFN-y, primary screen (AID 1259421)
Conditions: T. gondii ME49Luc in HeLa, 72 h, stronger effect = lower value, concentration not given here

Molecule	activity change, negative = inhibition
CCOC(=O)C1=C(C)NC(C)=C(C(=O)OC)C1c1cccc([N+](=O)[O-])c1 (stereo unspecified)	3.95% (inactive) and 4.34% (inactive)
O=c1cc(-c2ccc(O)cc2)oc2ccc(O)cc12	-46.2% (inactive)
COc1c2c(cc3occ(-c4ccc5c(c4)OCO5)c(=O)c13)OC(C)(C)C=C2	-31.2% (inactive)
CN1[C@@H]2CC(OC(=O)[C@H](CO)c3ccccc3)C[C@H]1[C@H]1O[C@H]12 (stereo partly specified)	23.8% (inactive)
COc1ccc(C(=O)N2CCCc3cc(C4=NNC(=O)SC4C)ccc32)cc1OC (stereo unspecified)	-41.6% (inactive)
CC(=O)OCC(=O)[C@@]1(OC(C)=O)[C@@H](C)CC2C3C[C@H](F)C4=CC(=O)C=C[C@]4(C)[C@@]3(F)[C@@H](O)C[C@@]21C (stereo partly specified)	-5.04% (inactive) and -3.76% (inactive)
CCCCC(CC)CN=C(N)NC(N)=NCCCCCCN=C(N)NC(N)=NCC(CC)CCCC (stereo unspecified)	-87.6% (active)
Nc1nc(=O)n([C@H]2C[C@@H](O)[C@@H](CO)O2)cc1Cl	7.28% (inactive)
CC(CCC(=O)O)[C@H]1CCC2C3C(=O)C[C@@H]4CC(=O)CC[C@]4(C)C3CC(=O)[C@@]21C (stereo partly specified)	4.28% (inactive) and -3.38% (inactive)
CCn1ccnc1CC1COc2ccccc2O1 (stereo unspecified)	16.5% (inactive) and 6.37% (inactive)
Cc1ccccc1N1CCN(S(=O)(=O)CC23CCC(C[C@@H]2NC(=O)[C@@H](N)CCS(C)(=O)=O)C3(C)C)CC1 (stereo partly specified)	1.28% (inactive) and 5.87% (inactive)
CC(C)[C@@H](N)C(=O)O	5.34% (inactive)
CC1(C)C(=O)C=C[C@@]2(C)C1C=C[C@]1(C)C2CC[C@@]2(C)[C@H](c3ccoc3)OC(=O)[C@H]3O[C@]321 (stereo partly specified)	-89.3% (active)
CNC(=O)[C@@H](NC(=O)[C@H](CC(C)C)[C@H](O)C(=O)NO)C(C)(C)C	11.5% (inactive)
CC(C)N=c1cc2n(-c3ccc(Cl)cc3)c3ccccc3nc-2cc1Nc1ccc(Cl)cc1	-81.2% (active) and 17.4% (inactive)
COc1cc(Nc2ncc(F)c(Nc3ccc4c(n3)N(COP(=O)(O)O)C(=O)C(C)(C)O4)n2)cc(OC)c1OC	-77% (active)
C=CC(C)(C)c1[nH]c2ccccc2c1C1C(=O)C(=O)C(c2c[nH]c3c(CC=C(C)C)cccc23)C(=O)C1=O (stereo unspecified)	6.09% (inactive)
COc1ccc2c(c1)OC1(O)COc3cc(OC)c(OC)cc3C1=C2 (stereo unspecified)	10.6% (inactive)
COc1cc2c(cc1OC)[C@@H]1C(=O)c3ccc4c(c3O[C@@H]1CO2)C=CC(C)(C)O4	-20.6% (inactive)
Cn1c(C#N)ccc1-c1ccc2c(c1)C(C)(C)OC(=S)N2	-80.3% (active)
Nc1c2ccccc2nc2ccccc12	-47.3% (inactive) and -70.8% (active) and 3.45% (inactive)
C[C@@H](NC(=O)/C(C#N)=C\c1ccc(O)c(O)c1)c1ccccc1	-3.05% (inactive)
O=c1[nH]cnc2c1cnn2[C@@H]1O[C@H](CO)[C@H](O)C1O (stereo partly specified)	19.3% (inactive)
CS(=O)(=O)CCNCc1nc(-c2ccc3ncnc(Nc4ccc(OCc5cccc(F)c5)c(Cl)c4)c3c2)cs1	-30.2% (inactive) and 30.3% (inactive)

Molecule	activity change, negative = inhibition
CO/N=C(/C(=O)NC1C(=O)N2C(C(=O)OC(C)OC(C)=O)=C(COC(N)=O)CSC12)c1ccco1 (stereo unspecified)	4.1% (inactive)
COc1cc(CCc2cc(NC(=O)c3ccc(N4C[C@@H](C)N[C@@H](C)C4)cc3)n[nH]2)cc(OC)c1	-81.1% (active)
NC(=O)C1CCCN1C(=O)C(Cc1cnc[nH]1)NC(=O)C1CCC(=O)N1 (stereo unspecified)	2.14% (inactive)
CC(C)CC(NC(=O)OCC1c2ccccc2-c2ccccc21)C(=O)O (stereo unspecified)	-4.74% (inactive)
Cc1ccc(O)c(N=Nc2ccccc2)n1	8.22% (inactive) and 3.77% (inactive)
COc1ccc2c(c1OC)C(=O)O[C@@H]2C1c2c(cc3c(c2OC)OCO3)CCN1C (stereo partly specified)	8.49% (inactive)
O=C1c2c(O)ccc(O)c2C(=O)c2c(NCCNCCO)ccc(NCCNCCO)c21	-73.8% (active) and -3.38% (inactive)
CCCCC/C=C\C/C=C\C/C=C\CCCCCCC(=O)O	4.57% (inactive)
O=C1NC(=O)/C(=C\c2ccc(-c3ccc(F)cc3)o2)S1	32.3% (inactive)
Cc1onc(-c2ccccc2)c1C(=O)NC1C(=O)N2[C@@H]1SC(C)(C)[C@@H]2C(=O)O (stereo partly specified)	8.03% (inactive)
C/C=C1\NC(=O)[C@H]2CSSCCC=C[C@H](CC(=O)N[C@H](C(C)C)C(=O)N2)OC(=O)[C@H](C(C)C)NC1=O	-80.8% (active)
CCN(CC)CCCCC(NC(=O)c1ccc([N+](=O)[O-])cc1)c1ccccc1 (stereo unspecified)	34.1% (inactive)
CCC[C@H](Nc1nc(-c2ccc(NC(=O)NCC)c(OC)c2)ncc1C)c1cccnc1	-75.6% (active)
C=C[C@H]1CN2CC[C@H]1C[C@@H]2[C@H](O)c1ccnc2ccc(OC)cc12	-4.38% (inactive)
COc1cc2oc3cc(OC)c(OC)c(CC=C(C)C)c3c(=O)c2c(O)c1CC=C(C)C	7.82% (inactive)
CC(C)(C)NC(=O)[C@H]1CCC2C3CC[C@H]4NC(=O)C=C[C@]4(C)C3CC[C@@]21C (stereo partly specified)	-5.92% (inactive)
O=C(O)c1ccc2c(c1)OCO2	16% (inactive)
CC#CC1(O)CCC2C3CCC4=CC(=O)CCC4=C3C(c3ccc(N(C)C)cc3)CC21C (stereo unspecified)	32.4% (inactive)
NC(=O)c1ccc([N+](=O)[O-])cc1Cl	17.4% (inactive) and 18.6% (inactive)
COc1cccc(Nc2c(C(N)=O)cnc3c(C)cc(S(=O)(=O)c4cccc(C(=O)N(C)C)c4)cc23)c1	-9.54% (inactive)
C=CC(=O)Nc1ccc2ncnc(Nc3ccc(OCc4cccc(F)c4)c(Cl)c3)c2c1	-52.5% (inactive)
COC(=O)N1CCN(Cc2cccc(NC(=O)Nc3ccc(C)nc3)c2F)CC1	9.25% (inactive)
OC[C@H]1O[C@H](O[C@H]2O[C@H](CO)[C@@H](O)[C@H](O)[C@H]2O)[C@H](O)[C@@H](O)[C@@H]1O	7.53% (inactive)
Ac-PHSCN-NH2	12.4% (inactive)

Molecule	activity change, negative = inhibition
Cc1ccc(-n2[nH]c(C)c(N=Nc3cccc(-c4cccc(C(=O)O)c4)c3O)c2=O)cc1C	-77.8% (active)
C#C[C@]1(OC(C)=O)CCC2C3CCC4=C/C(=N/O)CCC4C3CC[C@@]21CC (stereo partly specified)	-84.7% (active)
Nc1[nH]c(=O)ncc1F	8.39% (inactive) and -90.4% (active)
CC[C@@H](C(=O)O)C1CC[C@H](C)C([C@@H](C)[C@H](O)[C@H](C)C(=O)[C@H](CC)C2O[C@]3(C=C[C@@H](O)[C@]4(CC[C@@](C)(C5CC[C@](O)(CC)[C@H](C)O5)O4)O3)[C@H](C)C[C@@H]2C)O1 (stereo partly specified)	-72.7% (active) and -80.8% (active)
CC(C)CC1C(=O)N2CCCC2C2(O)OC(NC(=O)C3C=C4c5cccc6[nH]c(Br)c(c56)CC4N(C)C3)(C(C)C)C(=O)N12 (stereo unspecified)	18.4% (inactive)
CN1Cc2c(C(=O)OC(C)(C)C)ncn2-c2ccsc2C1=O	4.12% (inactive) and 13% (inactive)
CC(=O)O[C@H]1CC[C@@]2(C)C(C[C@@H](OC(C)=O)[C@@]3(C)C4=CC(=O)O[C@@H](c5ccoc5)[C@]4(C)CCC23)C1(C)C (stereo partly specified)	15% (inactive)
CO[C@@]12[C@@H]3NC3CN1C1=C(C(=O)C(N)=C(C)C1=O)[C@@H]2COC(N)=O (stereo partly specified)	-81.9% (active) and -22.7% (inactive)
C=C1/C(=C/C=C2/CCC[C@]3(C)[C@@H]([C@H](C)CCCC(C)C)CC[C@@H]23)C[C@@H](O)C[C@@H]1O	-75.5% (active)
COP(=O)(OC)OC(c1ccc(Cl)cc1)P(=O)(OC)OC (stereo unspecified)	5.14% (inactive) and 12.1% (inactive)
CSCC[C@H](NC(=O)[C@@H](N)Cc1c[nH]c2ccccc12)C(=O)N[C@@H](CC(=O)O)C(=O)N[C@@H](Cc1ccccc1)C(N)=O	17% (inactive)
CC(C)(C)NCC(O)COc1nsnc1N1CCOCC1 (stereo unspecified)	-0.1% (inactive)
C1=C/COCc2cc(ccc2OCCN2CCCC2)Nc2nccc(n2)-c2cccc(c2)COC/1	-80.3% (active)
C/C(=C(/CCO)SSCC1CCCO1)N(C=O)Cc1cnc(C)nc1N (stereo unspecified)	15% (inactive)
CCCOc1ccc(S(=O)(=O)N2CCN(CCO)CC2)cc1-c1nc2c(CCC)cn(CC)c2c(=O)[nH]1	0.0881% (inactive)
c1ccc(-c2ccc(C(c3ccccc3)n3ccnc3)cc2)cc1 (stereo unspecified)	-68.3% (inactive) and -81.5% (active)
CC(=O)O[C@H]1C[C@@H](OC(C)=O)C(C)(C)C2C[C@@H](O)[C@]3(C)C(CC[C@@]4(C)[C@H](c5ccoc5)OC(=O)[C@H]5O[C@]543)[C@]21C (stereo partly specified)	5.63% (inactive)
COc1ncc(-c2ccc3nccc(-c4ccnnc4)c3c2)cc1NS(=O)(=O)c1ccc(F)cc1F	-79.5% (active)
Cn1cnc(-c2cc3nccc(Oc4ccc(NC(=S)NC(=O)Cc5ccccc5)cc4F)c3s2)c1	28.8% (inactive)
COC(=O)[C@H](NC(=O)c1cc(-c2ccccc2)nc2ccccc12)c1ccccc1	9.5% (inactive) and 19.2% (inactive)
N[C@H](Cc1cc(I)c(Oc2ccc(O)c(I)c2)c(I)c1)C(=O)O	2.18% (inactive) and -1.07% (inactive)
CC(=O)OCC(=O)[C@@]1(O)CCC2C3CCC4=CC(=O)C=CC4(C)C3[C@@H](O)C[C@@]21C (stereo partly specified)	1.73% (inactive)
Cc1cn(C2CC(N=[N+]=[N-])C(CO)O2)c(=O)[nH]c1=O (stereo unspecified)	10.1% (inactive)
